The text below walks through data of PubChem BioAssay (NCI).

Assay [1] is described as follows: NCI Yeast Anticancer Drug Screen. Data for the rad50 strain (AID 155).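 Note: 0% = growth of vehicle-only cultures of the same strain.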 Conditions: S. cerevisiae rad50 strain growth inhibition; at 50.0 µM; hits give high values. In a few lines: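 Genetically altered yeast (DNA repair pathway); compound treatment; growth inhibition vs vehicle ctrl.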
Assay [2] can be described thus: NCI Yeast Anticancer Drug Screen. Data for the mec2-1 strain (AID 157). Conditions: S. cerevisiae mec2-1 strain, at 50.0 µM, hits give high values. The essentials:
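Compounds were applied to mec2-1 yeast cells. Their growth was then compared with that of vehicle-treated cultures to give growth inhibition.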

The nature of assay [3]: NCI Yeast Anticancer Drug Screen. Data for the sgs1 mgt1 strain (AID 161).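 Note: 0% = growth of cultures given vehicle only.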 The following applies: S. cerevisiae sgs1 mgt1 strain, at 50.0 µM, hits give high values. In a few lines: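 Growth of a repair-deficient yeast mutant was monitored after compound treatment and expressed as inhibition relative to vehicle-treated cultures.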
Assay [4] is described as follows: NCI Yeast Anticancer Drug Screen. Data for the cln2 rad14 strain (AID 165).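 Note: 0% = growth equal to vehicle treated cultures.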 The following applies: S. cerevisiae cln2 rad14 strain, at 50.0 µM, hits give high values. In a few lines:
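Strain: cln2 rad14 yeast, altered in cell cycle control and DNA damage repair. Read-out: growth inhibition vs vehicle.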

A short description of assay [5]: NCI Yeast Anticancer Drug Screen. Data for the bub3 strain (AID 167). Conditions: S. cerevisiae bub3 mutant strain, at 50.0 µM, hits give high values. The essentials:
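Yeast carrying a defined mutation is treated with each compound, and growth is compared with that of vehicle-exposed cells to give inhibition.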

Assay [6] can be described thus: NCI Yeast Anticancer Drug Screen. Data for the mlh1 rad18 strain (AID 175). The following applies: S. cerevisiae mlh1 rad18 strain growth inhibition; at 50.0 µM; hits give high values. The essentials:
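A repair-deficient yeast strain is exposed to test compound, and growth is scored relative to vehicle-treated controls.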

About 79,000 compounds went through this panel and 15% of them were active in at least one assay; those are over-represented in the sample as a whole. Unmarked numbers belong to inactive results. The source made the active and inactive calls. Cut-off read from the data, not from the text of the source: active = growth inhibition above about 70%; inactive = the rest.

For the compound `COc1ccc([N+](=O)[O-])c(C#N)c1`, the growth inhibition in assay [1] was 5.95%; in assay [2], -2.2%; in assay [3] it was 3.35%; in assay [4] it was -9.75%; in assay [5], -9.4%; in assay [6], -46.6%.
Take `COC(=O)CCC(=O)C(CC(=O)OC)C(=O)CCC(=O)NCCc1ccccc1` (stereo unspecified): the growth inhibition in assay [1] was -30.1%; in assay [2], -21.9%; in assay [3], -41.5%; in assay [4], 2.4%; in assay [5], -24.2%; in assay [6], -31.4%.
Take `CC1CC(=O)Oc2ccccc21` (stereo unspecified): the growth inhibition in assay [1] is 35.5%; in assay [2], 5.7%; in assay [3], 3.8%; in assay [4], -3.35%; in assay [5], 5.95%; in assay [6], 1.5%.
As for `O=C(/C=C/c1ccco1)c1ccc(O)c(C(=O)O)c1`, the growth inhibition in assay [1] was -7.8%; in assay [2], -1.25%; in assay [3], -1%; in assay [4] it was -39.5%; in assay [5] it was -26.6%; in assay [6] it was -2.9%.
As to `CCCCCCCCCCCCCCCCCCOCCCCCCCCCCCC`, the growth inhibition in assay [1] was -34.8%; in assay [2] it was -15.6%; in assay [3], -20%; in assay [4], -64%; in assay [5], 5.05%; in assay [6] it was -17.1%.
With `CC(=O)OCCn1c(=O)sc2ccccc21`, the growth inhibition was 3.1% in assay [1]; 13.8% in assay [2]; 3.2% in assay [3]; -8.35% in assay [4]; -10.7% in assay [5]; -1.4% in assay [6].
On to `O=C1NC(=O)C2(CCCCCC2)N1`, for which the growth inhibition is -23.9% in assay [1]; -23.9% in assay [2]; 10.1% in assay [3]; -0.65% in assay [4]; -4.1% in assay [5]; -26.7% in assay [6].
For the compound `COC(=O)CC1=CCCc2ccccc21`, the growth inhibition is -3.95% in assay [1]; 1.55% in assay [2]; -2.85% in assay [3]; 7% in assay [4]; 0.35% in assay [5]; -22.2% in assay [6].
Turning to `COc1cc(O)c(OC)c(O)c1C(C)=O`, the growth inhibition in assay [1] is -3.5%; in assay [2], -11.2%; in assay [3] it was -17.4%; in assay [4] it was -19.7%; in assay [5], 2.25%; in assay [6] it was -0.65%.
Take `CC(C)=NNC(=O)Nc1cccc(C)c1C`: the growth inhibition was 9.35% in assay [1]; 15.2% in assay [2]; -7.2% in assay [3]; -47.3% in assay [4]; -9.85% in assay [5]; -6.7% in assay [6].
Take `c1ccc(-c2nc3n(n2)CCC(c2ccccc2)S3)cc1` (stereo unspecified): the growth inhibition in assay [1] was -7.95%; in assay [2], -18.1%; in assay [3], -15.5%; in assay [4], 3.9%; in assay [5], 6.1%; in assay [6], -8.75%.
In the case of `OCC1OC(Nc2ccc(F)cc2)C(O)C1O` (stereo unspecified), the growth inhibition in assay [1] is 2.95%; in assay [2], -10.4%; in assay [3], -1.3%; in assay [4] it was 30.1%; in assay [5], -13.2%; in assay [6], 26.2%.
For the compound `CC(C)N=C(c1ccccc1)N(O)c1ccccc1`, the growth inhibition was -0.4% in assay [1]; 3.15% in assay [2]; -0.75% in assay [3]; -10.3% in assay [4]; 4.2% in assay [5]; 5.05% in assay [6].
For `Clc1ccc(/C=C2/c3ccccc3-c3nc4ccccc4cc32)cc1`, the growth inhibition in assay [1] was -1.1%; in assay [2], 24%; in assay [3], 23.8%; in assay [4], -24.9%; in assay [5] it was -9.4%; in assay [6], 6.85%.
Regarding `O=C1c2ccccc2N(Cc2cccc(F)c2)C2=NCCCC12` (stereo unspecified), the growth inhibition is -4.2% in assay [1]; -39% in assay [2]; 14.2% in assay [3]; 0.35% in assay [4]; 8.3% in assay [5]; 0.35% in assay [6].
As to `CC(=O)NC(C)NC(C)=O`, the growth inhibition in assay [1] is -11.8%; in assay [2], -9.95%; in assay [3], -13.8%; in assay [4] it was -86.5%; in assay [5] it was 7.25%; in assay [6], -5.35%.
As to `O=c1[nH]c(=O)n(C2CC(O)C(CO)O2)cc1NN=NCCCc1ccccc1` (stereo unspecified), the growth inhibition in assay [1] was -21.8%; in assay [2], -12.4%; in assay [3], -8.5%; in assay [4], 10.8%; in assay [5], -11.3%; in assay [6] it was -32.5%.
With `COc1ccc(C2OC3=Nc4ccccc4NC3C2=O)cc1OC` (stereo unspecified), the growth inhibition was 11% in assay [1]; 16.3% in assay [2]; 20.7% in assay [3]; 5.25% in assay [4]; 15.3% in assay [5]; 16.4% in assay [6].
Regarding `O=C1CCC(c2ccccc2)(C2CCN(Cc3ccc(F)cc3)CC2)C(=O)N1` (stereo unspecified), the growth inhibition is -8.55% in assay [1]; 4.85% in assay [2]; -5.85% in assay [3]; -14.8% in assay [4]; 3.45% in assay [5]; 4.8% in assay [6].
For the compound `COc1ccccc1Nc1nc(-c2ccc([N+](=O)[O-])o2)cs1`, the growth inhibition is 70.6% (active) in assay [1]; 36.2% in assay [2]; 87.1% (active) in assay [3]; 92.8% (active) in assay [4]; 44% in assay [5]; 92.3% (active) in assay [6].
Consider `Cc1ccc(C(C)C)cc1NC(=O)NCCCl`, for which the growth inhibition in assay [1] is -9.8%; in assay [2], 10.6%; in assay [3] it was 2.8%; in assay [4] it was -33.3%; in assay [5], -9.6%; in assay [6] it was -6.4%.
